# Records with an inconclusive call do not appear. Activity calls are given as the source filed them. The calls were made as follows, unless noted: active = hit-call score of the fitted dose curve at least 0.9, where 1 is the maximum; inactive = score below 0.9.
# How the values were obtained:
# [1] = molecular target: Retinoic acid receptor RXR-alpha (Homo sapiens) (UniProt P19793); assay: OT_NURR1_NURR1RXRa_1440: Odyssey Thera (OT) 24-hour HEK293T Protein Complementation Assay for Nurr1/retinoid X receptor (RXR) (AID 2283386; active = hit-call score of the fitted dose curve at least 0.9, where 1 is the maximum)
# Procedure, shortened: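 HEK293T cells were dosed with compound and read 24 h later by fluorescence intensity in a protein-fragment complementation format, where Nurr1–RXRα interaction reconstitutes a split reporter. Activity was fitted as gain of signal relative to DMSO baseline.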
# [2] = molecular target: Peroxisome proliferator-activated receptor gamma (Homo sapiens) (UniProt P37231); assay: OT_PPARg_PPARgSRC1_0480: Odyssey Thera (OT) 8-hour Protein-Complementation Assay for Peroxisome Proliferator-activated Receptor Gamma / SRC-1 Co-activator (AID 2283387; active = hit-call score of the fitted dose curve at least 0.9, where 1 is the maximum;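 also: nuclear to cytoplasmic split Venus YFP fluorescence ratio reporting PPARg SRC-1 interaction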)
# Procedure, shortened: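 Read-out: 488 nm N/C fluorescence ratio from complemented Venus YFP fragments, ≥350 cells per image, gain-of-signal fitted against DMSO baseline. Fusions of PPARg/SRC-1 with IFP1/IFP2 expressed transiently in HEK293T; compounds applied 8 h.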
# [3] = molecular target: Peroxisome proliferator-activated receptor gamma (Homo sapiens) (UniProt P37231); assay: OT_PPARg_PPARgSRC1_1440: Odyssey Thera (OT) 24-hour Protein-Complementation Assay for Peroxisome Proliferator-activated Receptor Gamma/ SRC-1 Co-activator (AID 2283388; active = hit-call score of the fitted dose curve at least 0.9, where 1 is the maximum;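 also: nuclear to cytoplasmic ratio of reconstituted Venus YFP fluorescence in fixed imaged cells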)
# Procedure, shortened: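 Readout: nuclear-to-cytoplasmic 488 nm fluorescence ratio, ≥350 cells per image, 8 images per well, after 24 h compound exposure of HEK293T expressing PPARg/SRC-1 split-YFP fusions. Activity fitted in positive direction against DMSO.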
# [4] = CEETOX_H295R_11DCORT: CeeTox H295R High-throughput Steroidogenesis Assay for 11-Deoxycortisol (11DCORT) (AID 2283432); conditions: actives raise or lower the signal
# Procedure, shortened: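 H295R cells; 10 uM forskolin prestim 48 h; compound in 0.1% DMSO 48 h; media extracted with MTBE; 11-deoxycortisol by LC-MS/MS, 7-point standard curve; gain/loss vs DMSO baseline; viability by MTT in same wells.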
# [5] = CEETOX_H295R_OHPREG: CeeTox H295R High-throughput Steroidogenesis Assay for OH-Pregnenolone (OHPREG) (AID 2283434); conditions: actives raise or lower the signal
# Procedure, shortened: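 Hormone levels in spent medium were measured by tandem mass spectrometry following liquid-liquid extraction. Cells (H295R) had been forskolin-stimulated (10 uM, 48 h) before a 48 h chemical exposure at 0.1% DMSO, with activity fitted in both directions against DMSO.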
# [6] = CEETOX_H295R_OHPROG: CeeTox H295R High-throughput Steroidogenesis Assay for OH-Progesterone (OHPROG) (AID 2283435); conditions: actives raise or lower the signal
# Procedure, shortened: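 H295R human adrenal cells were prestimulated 48 h with 10 uM forskolin, then exposed 48 h to test chemical (0.1% DMSO final). 17alpha-hydroxyprogesterone in medium was measured by HPLC-MS/MS after MTBE extraction; bidirectional fitting vs DMSO.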
# [7] = CEETOX_H295R_CORTIC: CeeTox H295R High-throughput Steroidogenesis Assay for Corticosterone (CORTIC) (AID 2283437); conditions: actives raise or lower the signal;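 also: corticosterone secreted into medium quantified by mass spectrometry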
# Procedure, shortened: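 Corticosterone secreted into medium is measured by reverse-phase HPLC with tandem MS following liquid-liquid extraction. Cells are forskolin-stimulated (10 uM, 48 h) before 48 h test exposure; activity fitted in both directions against DMSO.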
# [8] = CEETOX_H295R_CORTISOL: CeeTox H295R High-throughput Steroidogenesis Assay for Cortisol (AID 2283438); conditions: actives raise or lower the signal;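 also: cortisol secreted into medium quantified by LC-MS/MS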
# Procedure, shortened: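 H295R human adrenal cells were prestimulated 48 h with 10 uM forskolin, then exposed 48 h to test chemical (0.1% DMSO final). Medium cortisol was quantified by HPLC-MS/MS after MTBE extraction; bidirectional fitting relative to DMSO baseline.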
# [9] = CEETOX_H295R_DOC: CeeTox H295R High-throughput Steroidogenesis Assay for DOC (AID 2283439); conditions: actives raise or lower the signal
# Procedure, shortened: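 H295R adrenal cells prestimulated 48 h with 10 uM forskolin, then exposed 48 h to test chemical (0.1% DMSO final). Medium 11-deoxycorticosterone extracted with MTBE, quantified by HPLC-MS/MS; bidirectional fit versus DMSO baseline; MTT viability in same wells.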
# [10] = CEETOX_H295R_ESTRADIOL: CeeTox H295R High-throughput Steroidogenesis Assay for Estradiol (AID 2283440); conditions: actives raise or lower the signal;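 also: estradiol secreted into medium quantified by LC-MS/MS after dansyl derivatisation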
# Procedure, shortened: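 H295R, 48 h forskolin (10 uM) prestim → 48 h compound, 0.1% DMSO final. Estradiol in medium: MTBE extraction, dansyl chloride derivatization, LC-MS/MS. Fit bidirectional vs DMSO baseline; MTT viability in same wells.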
# [11] = CEETOX_H295R_ESTRONE: CeeTox H295R High-throughput Steroidogenesis Assay for Estrone (AID 2283441); conditions: actives raise or lower the signal;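 also: estrone secreted into medium measured by LC-MS/MS after dansyl derivatization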
# Procedure, shortened: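 H295R cells; 48 h forskolin (10 uM) prestimulation; 48 h compound exposure, 0.1% DMSO final. Medium estrone: MTBE extraction, dansyl derivatization, HPLC-MS/MS. Bidirectional fit vs DMSO.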
# [12] = CEETOX_H295R_PROG: CeeTox H295R High-throughput Steroidogenesis Assay for Progesterone (PROG) (AID 2283442); conditions: actives raise or lower the signal
# Procedure, shortened: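 Progesterone read-out: HPLC-MS/MS on MTBE extracts of conditioned medium after 48 h chemical exposure of forskolin-primed (10 uM, 48 h) H295R cells. Gain or loss of signal was fitted relative to DMSO baseline.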
# [13] = read-out: Tumor necrosis factor receptor superfamily member 6 (Homo sapiens) (UniProt P25445); assay: LTEA_HepaRG_FAS: Life Technologies and Expression Analysis (LTEA) Assay for Fas cell surface death receptor (FAS) using HepaRG (AID 2283447); conditions: mRNA level, 48 h; actives raise or lower the signal
# Procedure, shortened: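 FAS transcript level was measured by TaqMan qRT-PCR against three housekeeping genes after 48 h chemical exposure. Cells were HepaRG, 0.5% DMSO vehicle, with a top concentration of 100 uM and half-log dilutions over eight points, in duplicate.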
# [14] = read-out: Fatty acid synthase (Homo sapiens) (UniProt P49327); assay: LTEA_HepaRG_FASN: Life Technologies and Expression Analysis (LTEA) Assay for Fatty Acid Synthase (FASN) using HepaRG (AID 2283448); conditions: mRNA level, 48 h; actives raise or lower the signal
# Procedure, shortened: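 Differentiated human HepaRG cells were exposed for 48 h in serum-free induction medium to eight half-log concentrations up to 100 uM in 0.5% DMSO, in duplicate. FASN mRNA was quantified by TaqMan qRT-PCR, normalized to ACTB/GAPDH/POLR2A, and fitted bidirectionally against DMSO.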
# [15] = read-out: Cyclin D2 (CCND2), CCND2 (gene 894); assay: LTEA_HepaRG_CCND2: Life Technologies and Expression Analysis (LTEA) Assay for Cyclin D2 (CCND2) using HepaRG (AID 2283449); conditions: mRNA level, 48 h; actives raise or lower the signal
# Procedure, shortened: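 Read-out is CCND2 mRNA level measured by qRT-PCR in human HepaRG liver cells and normalised to three housekeeping genes. Chemicals were applied for 48 h at up to 100 uM, with gain or loss fitted relative to 0.5% DMSO.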
# [16] = read-out: Cyclin Dependent Kinase Inhibitor 1A (CDKN1A), CDKN1A (gene 1026); assay: LTEA_HepaRG_CDKN1A: Life Technologies and Expression Analysis (LTEA) Assay for Cyclin Dependent Kinase Inhibitor 1A (CDKN1A) using HepaRG (AID 2283450); conditions: mRNA level, 48 h; actives raise or lower the signal
# Procedure, shortened: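 HepaRG, 48 h dosing, 8-pt half-log series from 100 uM top, 0.5% DMSO vehicle, duplicates. Readout: TaqMan qRT-PCR of CDKN1A transcript, housekeeping-normalized (ACTB, GAPDH, POLR2A). Up/down curve fit relative to DMSO.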
# [17] = molecular target: Retinoic acid receptor RXR-alpha (Homo sapiens) (UniProt P19793); assay: OT_NURR1_NURR1RXRa_0480: Odyssey Thera (OT) 8-hour HEK293T Protein Complementation Assay for Nurr1/retinoid X receptor (RXR) (AID 2283385; active = hit-call score of the fitted dose curve at least 0.9, where 1 is the maximum)
# Procedure, shortened: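 HEK293T cells expressing Nurr1 and RXRα fused to reporter fragments were dosed with compound for 8 hours. Complex formation was read as fluorescence intensity and analysed as gain of signal against DMSO as baseline.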
# [18] = CEETOX_H295R_ANDR: CeeTox H295R High-throughput Steroidogenesis Assay for Androstenedione (ANDR) (AID 2283436); conditions: actives raise or lower the signal
# Procedure, shortened: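 Read-out is androstenedione secreted into medium, measured by tandem mass spectrometry after liquid-liquid extraction. Cells were H295R, dosed for 48 h per modified OECD 456; activity fitted in both directions relative to DMSO.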
# [19] = molecular target: Bile acid receptor (Homo sapiens) (UniProt Q96RI1); assay: OT_FXR_FXRSRC1_0480: Odyssey Thera (OT) 8-hour HEK293T Protein-Complementation Assay for Farnesoid X receptor/SRC-1 Co-activator (AID 2283383; active = hit-call score of the fitted dose curve at least 0.9, where 1 is the maximum)
# Procedure, shortened: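 HEK293T cells expressing FXR and SRC-1 fused to reporter fragments were dosed with compound for 8 h; fluorescence from the reconstituted reporter marked co-activator recruitment. Gain of signal was fitted against the DMSO baseline.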
# [20] = molecular target: Bile acid receptor (Homo sapiens) (UniProt Q96RI1); assay: OT_FXR_FXRSRC1_1440: Odyssey Thera (OT) 24-hour HEK293T Protein-Complementation Assay for Farnesoid X receptor/SRC-1 Co-activator (AID 2283384; active = hit-call score of the fitted dose curve at least 0.9, where 1 is the maximum)
# Procedure, shortened: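 HEK293T cells were dosed with compound and read 24 h later by fluorescence intensity from protein-fragment complementation reporting FXR/SRC-1 co-activator interaction. Gain of signal was fitted relative to DMSO negative control as baseline.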
# Sequence of Retinoic acid receptor RXR-alpha (Homo sapiens) (P19793 whole entry, looked up, the tested form may be a part): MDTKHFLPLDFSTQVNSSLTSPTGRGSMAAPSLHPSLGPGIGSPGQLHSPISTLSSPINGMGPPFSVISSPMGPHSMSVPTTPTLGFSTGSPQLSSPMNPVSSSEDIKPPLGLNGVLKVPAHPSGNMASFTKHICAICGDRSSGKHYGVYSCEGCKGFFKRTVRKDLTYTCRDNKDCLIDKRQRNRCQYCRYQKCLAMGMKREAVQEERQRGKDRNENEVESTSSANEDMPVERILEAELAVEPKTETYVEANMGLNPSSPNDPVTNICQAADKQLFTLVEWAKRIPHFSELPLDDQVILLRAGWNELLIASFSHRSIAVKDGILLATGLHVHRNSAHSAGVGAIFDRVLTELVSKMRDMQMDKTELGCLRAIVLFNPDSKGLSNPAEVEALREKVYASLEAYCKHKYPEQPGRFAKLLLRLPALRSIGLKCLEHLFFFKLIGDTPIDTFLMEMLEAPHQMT
# Sequence of Peroxisome proliferator-activated receptor gamma (Homo sapiens) (P37231 whole entry, looked up, the tested form may be a part): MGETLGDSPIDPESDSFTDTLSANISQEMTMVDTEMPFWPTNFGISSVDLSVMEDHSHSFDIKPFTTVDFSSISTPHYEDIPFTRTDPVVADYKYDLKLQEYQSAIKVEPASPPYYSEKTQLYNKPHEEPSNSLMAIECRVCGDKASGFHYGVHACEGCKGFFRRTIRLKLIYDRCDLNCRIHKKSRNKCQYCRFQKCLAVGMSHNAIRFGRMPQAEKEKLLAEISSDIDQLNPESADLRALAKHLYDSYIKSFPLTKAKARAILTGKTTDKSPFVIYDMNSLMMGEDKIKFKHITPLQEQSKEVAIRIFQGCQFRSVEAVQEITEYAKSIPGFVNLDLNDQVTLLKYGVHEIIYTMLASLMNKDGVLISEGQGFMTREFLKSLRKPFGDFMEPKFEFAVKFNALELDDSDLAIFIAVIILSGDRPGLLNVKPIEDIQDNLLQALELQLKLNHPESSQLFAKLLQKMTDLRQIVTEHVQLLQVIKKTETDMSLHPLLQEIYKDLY
# Sequence of Bile acid receptor (Homo sapiens) (Q96RI1 whole entry, looked up, the tested form may be a part): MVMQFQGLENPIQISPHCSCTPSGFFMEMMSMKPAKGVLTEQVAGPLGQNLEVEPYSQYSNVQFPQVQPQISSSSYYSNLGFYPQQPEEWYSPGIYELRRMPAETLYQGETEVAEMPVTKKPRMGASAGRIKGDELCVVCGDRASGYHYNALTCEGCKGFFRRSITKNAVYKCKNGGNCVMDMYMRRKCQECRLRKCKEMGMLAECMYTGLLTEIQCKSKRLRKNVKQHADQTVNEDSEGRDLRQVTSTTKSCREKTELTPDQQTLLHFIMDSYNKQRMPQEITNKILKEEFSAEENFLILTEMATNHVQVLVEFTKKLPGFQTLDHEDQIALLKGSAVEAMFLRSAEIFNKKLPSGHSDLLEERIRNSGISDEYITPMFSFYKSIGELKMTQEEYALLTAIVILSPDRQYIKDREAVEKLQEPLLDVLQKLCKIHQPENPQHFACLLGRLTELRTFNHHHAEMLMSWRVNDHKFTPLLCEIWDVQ
# Sequence of Fatty acid synthase (Homo sapiens) (P49327 whole entry, looked up): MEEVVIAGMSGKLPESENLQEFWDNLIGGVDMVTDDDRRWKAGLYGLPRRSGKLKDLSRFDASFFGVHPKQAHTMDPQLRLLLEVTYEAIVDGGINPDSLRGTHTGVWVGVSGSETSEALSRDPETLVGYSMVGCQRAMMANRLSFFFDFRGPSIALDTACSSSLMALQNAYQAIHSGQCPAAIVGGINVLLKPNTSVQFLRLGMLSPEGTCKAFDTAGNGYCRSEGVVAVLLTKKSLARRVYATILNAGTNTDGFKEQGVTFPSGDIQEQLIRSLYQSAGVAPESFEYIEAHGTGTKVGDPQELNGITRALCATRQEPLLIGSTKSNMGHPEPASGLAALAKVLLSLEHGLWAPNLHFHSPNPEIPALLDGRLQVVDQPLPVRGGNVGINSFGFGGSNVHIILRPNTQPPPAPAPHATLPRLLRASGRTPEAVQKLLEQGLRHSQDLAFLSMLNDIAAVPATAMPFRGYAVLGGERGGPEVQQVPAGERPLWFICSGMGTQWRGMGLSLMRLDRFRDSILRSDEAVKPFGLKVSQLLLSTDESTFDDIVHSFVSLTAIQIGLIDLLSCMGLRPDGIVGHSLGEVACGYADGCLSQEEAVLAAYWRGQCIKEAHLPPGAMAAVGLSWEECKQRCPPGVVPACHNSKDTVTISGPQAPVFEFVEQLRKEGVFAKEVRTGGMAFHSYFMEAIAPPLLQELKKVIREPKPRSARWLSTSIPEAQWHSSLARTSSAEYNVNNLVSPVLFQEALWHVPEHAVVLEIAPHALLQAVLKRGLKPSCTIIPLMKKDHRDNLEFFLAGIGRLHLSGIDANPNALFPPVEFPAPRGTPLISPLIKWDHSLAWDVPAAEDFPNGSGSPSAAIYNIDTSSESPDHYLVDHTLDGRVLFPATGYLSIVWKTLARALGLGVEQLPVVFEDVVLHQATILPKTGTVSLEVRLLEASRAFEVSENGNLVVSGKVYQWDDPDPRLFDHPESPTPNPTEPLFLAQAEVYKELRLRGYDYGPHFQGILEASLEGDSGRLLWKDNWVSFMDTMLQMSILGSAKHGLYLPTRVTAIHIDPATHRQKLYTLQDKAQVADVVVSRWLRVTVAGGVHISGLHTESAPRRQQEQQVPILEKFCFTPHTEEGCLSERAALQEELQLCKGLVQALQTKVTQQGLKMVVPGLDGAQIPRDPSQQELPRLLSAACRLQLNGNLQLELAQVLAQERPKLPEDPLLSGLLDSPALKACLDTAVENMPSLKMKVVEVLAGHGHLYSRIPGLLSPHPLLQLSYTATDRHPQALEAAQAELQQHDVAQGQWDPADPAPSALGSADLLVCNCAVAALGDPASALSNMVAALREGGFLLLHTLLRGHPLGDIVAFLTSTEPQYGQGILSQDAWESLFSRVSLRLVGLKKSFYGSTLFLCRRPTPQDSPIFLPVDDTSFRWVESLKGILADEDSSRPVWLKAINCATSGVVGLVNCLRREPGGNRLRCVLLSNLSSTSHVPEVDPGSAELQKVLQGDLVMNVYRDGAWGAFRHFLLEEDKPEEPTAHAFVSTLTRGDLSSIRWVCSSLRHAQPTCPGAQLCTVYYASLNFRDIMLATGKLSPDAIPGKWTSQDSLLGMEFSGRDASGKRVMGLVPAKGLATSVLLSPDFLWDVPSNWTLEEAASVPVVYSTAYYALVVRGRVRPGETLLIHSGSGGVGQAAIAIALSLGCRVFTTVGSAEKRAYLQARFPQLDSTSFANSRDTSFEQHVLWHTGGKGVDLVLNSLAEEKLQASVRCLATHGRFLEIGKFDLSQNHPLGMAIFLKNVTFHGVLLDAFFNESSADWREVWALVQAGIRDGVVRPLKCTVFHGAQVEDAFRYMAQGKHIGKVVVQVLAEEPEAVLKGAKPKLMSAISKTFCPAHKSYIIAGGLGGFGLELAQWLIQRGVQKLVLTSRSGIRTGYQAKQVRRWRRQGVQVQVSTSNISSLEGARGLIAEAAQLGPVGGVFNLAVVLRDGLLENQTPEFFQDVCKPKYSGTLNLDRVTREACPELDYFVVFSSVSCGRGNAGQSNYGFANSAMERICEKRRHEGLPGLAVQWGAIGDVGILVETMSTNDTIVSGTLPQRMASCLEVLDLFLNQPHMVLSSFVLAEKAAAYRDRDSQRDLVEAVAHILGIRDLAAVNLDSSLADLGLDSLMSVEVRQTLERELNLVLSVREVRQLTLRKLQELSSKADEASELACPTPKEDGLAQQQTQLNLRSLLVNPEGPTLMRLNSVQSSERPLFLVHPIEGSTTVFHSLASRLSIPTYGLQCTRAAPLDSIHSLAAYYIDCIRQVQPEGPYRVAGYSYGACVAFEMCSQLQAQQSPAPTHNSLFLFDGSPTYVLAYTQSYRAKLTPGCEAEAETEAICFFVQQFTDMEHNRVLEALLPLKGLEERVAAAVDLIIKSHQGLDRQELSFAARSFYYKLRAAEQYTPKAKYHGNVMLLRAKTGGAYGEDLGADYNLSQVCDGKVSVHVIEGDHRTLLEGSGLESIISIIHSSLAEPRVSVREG
smiles,measurement,setting,value
CNC(=S)S,outcome,[1],inactive
same,outcome,[2],inactive
same,outcome,[3],inactive
same,outcome,[4],inactive
same,outcome,[5],inactive
same,outcome,[6],inactive
same,outcome,[7],inactive
same,outcome,[8],inactive
same,outcome,[9],inactive
same,outcome,[10],inactive
same,outcome,[11],inactive
same,outcome,[12],inactive
same,outcome,[13],inactive
same,outcome,[14],inactive
same,outcome,[15],inactive
same,outcome,[16],inactive
Cc1cc(Cl)ccc1OCC(=O)O,outcome,[17],inactive
same,outcome,[1],inactive
same,outcome,[2],inactive
same,outcome,[3],inactive
same,outcome,[4],inactive
same,outcome,[5],inactive
same,outcome,[6],inactive
same,outcome,[18],inactive
same,outcome,[7],inactive
same,outcome,[8],inactive
same,outcome,[9],inactive
same,outcome,[12],inactive
same,outcome,[13],inactive
same,outcome,[14],inactive
same,outcome,[15],inactive
same,outcome,[16],inactive
N#Cc1cc(Br)c(O)c(Br)c1,outcome,[2],inactive
same,outcome,[3],inactive
same,outcome,[13],inactive
same,AC50,[14],8.13 µM (active)
same,outcome,[15],inactive
same,AC50,[16],10.1 µM (active)
CCCCNC(=O)n1c(NC(=O)OC)nc2ccccc21,outcome,[19],inactive
same,outcome,[20],inactive
same,outcome,[2],inactive
same,outcome,[3],inactive
same,outcome,[4],inactive
same,outcome,[5],inactive
same,outcome,[6],inactive
same,outcome,[18],inactive
same,outcome,[7],inactive
same,outcome,[8],inactive
same,outcome,[9],inactive
same,outcome,[10],inactive
same,outcome,[11],inactive
same,outcome,[12],inactive
same,outcome,[13],inactive
same,outcome,[14],inactive
same,outcome,[15],inactive
same,outcome,[16],inactive
O=C(Nc1ccccc1)Nc1ccnc(Cl)c1,outcome,[20],inactive
same,outcome,[2],inactive
same,outcome,[3],inactive
same,outcome,[13],inactive
same,outcome,[14],inactive
same,outcome,[15],inactive
same,AC50,[16],50 µM (active)
CCNc1nc(Cl)nc(NC(C)C)n1,outcome,[17],inactive
same,outcome,[1],inactive
same,outcome,[2],inactive
same,outcome,[3],inactive
same,outcome,[4],inactive
same,outcome,[5],inactive
same,outcome,[6],inactive
same,outcome,[7],inactive
same,outcome,[8],inactive
same,outcome,[9],inactive
same,outcome,[10],inactive
same,AC50,[11],1.35 µM (active)
same,outcome,[12],inactive
same,outcome,[13],inactive
same,outcome,[14],inactive
same,outcome,[15],inactive
same,outcome,[16],inactive
